The sample as a whole holds a higher share of hits than the screen did.
ERG Ets-DNA blk: qHTS for Small Molecule Inhibitors of the ERG Ets/DNA interaction. fluorescence polarization, His-ERG Ets domain / labelled DNA. AID 624246, 2012. 370,000 tested, 0.028% active. Potency, µM (series often up to 76.9 µM), for inactives: at the top dose FP activity, negative = inhibition, usual class: inhibitors. Transcriptional regulator ERG (Homo sapiens), P11308; active = well fitted inhibition curve with a large enough effect in the polarisation, with a control signal flat; inconclusive = small, poorly fitted or top-dose-only effect, or effect the other way, or a change in a side signal; inactive = no such curve, though single readings can be large or run the other way; the % refers to the polarisation;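 also: polarization taken with two DNA probes labelled with fluorescein and Texas red; potency is read from the fitted curve at half-maximal effect; % of control where 0% means no effect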
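His-tagged ERG Ets domain (1 uM in the protein solution; 300mM KCl, 50mM Tris-HCl, 1mM EDTA, 1mM DTT, pH 7.5) received compound, then a probe mix of 5 nM fluorescein-DNA and 100nM Texas-615-DNA. Fluorescence polarization was read for both dyes.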
RORg inh: qHTS for inhibitors of ROR gamma transcriptional activity; Drosophila S2 Gal4-RORgamma UAS-luciferase reporter, 20 h; 310,000 tested, 5.4% active; Potency, µM (top dose mostly 53.6 µM), without a hit: at the top dose activity change, negative = inhibition, usual class: inhibitors; also: potency is read from the fitted curve at half-maximal effect; % is scaled to controls: 0 for no effect and ±100 for the full control effect; nearly all actives have a fitted effect of over 60% in size
Target sequence (P51450 whole entry, looked up, the tested form may be a part): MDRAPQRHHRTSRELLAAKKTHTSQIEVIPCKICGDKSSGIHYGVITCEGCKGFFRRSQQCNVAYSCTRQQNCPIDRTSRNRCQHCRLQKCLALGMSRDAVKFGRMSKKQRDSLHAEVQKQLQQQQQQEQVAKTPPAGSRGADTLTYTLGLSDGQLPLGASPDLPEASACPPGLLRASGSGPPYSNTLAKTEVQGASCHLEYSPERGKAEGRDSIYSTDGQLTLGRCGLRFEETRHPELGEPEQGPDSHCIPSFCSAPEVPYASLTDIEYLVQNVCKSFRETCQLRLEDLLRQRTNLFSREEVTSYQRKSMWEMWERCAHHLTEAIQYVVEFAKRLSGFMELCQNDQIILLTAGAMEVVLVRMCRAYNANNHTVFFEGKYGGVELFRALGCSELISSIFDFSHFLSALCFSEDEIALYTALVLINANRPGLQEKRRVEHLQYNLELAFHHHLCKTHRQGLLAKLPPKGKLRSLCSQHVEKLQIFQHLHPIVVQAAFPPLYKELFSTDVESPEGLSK
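Stably transfected Drosophila Schneider cells are the test system, with ROR gamma fused to Gal4 and luciferase under UAS control; luminescence is read after 20 hr of 700 uM copper sulfate induction at ambient temperature.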
a7 integrin act: qHTS for Activators of Integrin-Mediated Alleviation for Muscular Dystrophy; Potency, µM (highest dose often 38.3 µM), for inactives: at the top dose activation, most hits filed as activators; alpha7betagal myoblasts, beta-gal FDG fluorescence, 48 h; 350,000 tested, 0.064% active;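 also: potency is read from the fitted curve at half-maximal effect; 100% = response of the positive control SU9516; nearly all actives have a fitted effect of over 60% in size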
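Alpha7betagal+/- myoblasts (passage 13) were plated 16-24 hr, then exposed to compounds (1:260 dilution of DMSO stock) for 48 hours at 37C. After MPER lysis, β-galactosidase reporter activity was read as FDG fluorescence (ex 480/em 540) after 30 minutes.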
Giardia kill: Small Molecules that selectively kill Giardia lamblia: qHTS; activity change, % at 7.66 µM, hits read low; 340,000 tested, 0.15% active; Giardia lamblia trophozoite viability; in the data active = activity change below about -80%; inconclusive = between about -30% and that limit;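 also: parasites exposed to compound for two days anaerobically before the ATP read; % is scaled to controls: 0 for no effect and ±100 for the full control effect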
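Killing of trophozoites was scored by loss of ATP luminescence after a 48 hrs anaerobic exposure to compounds at 37 deg C, using 100 cells per well.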
Gal4-VP16 FLuc: VP16 counterscreen qHTS for inhibitors of ROR gamma transcriptional activity. Drosophila S2 Gal4-VP16 UAS-luciferase, luminescence, 20 h. Potency, µM (titrated, usually from 53.6 µM), for inactives: at the highest dose activity, negative = inhibition, actives largely listed as inhibitors. 310,000 tested, 3.5% active. AID 2546, 2010;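 also: Gal4-VP16 expression switched on by copper sulfate through the metallothionein promoter; potency is read from the fitted curve at half-maximal effect; % is scaled to controls: 0 for no effect and ±100 for the full control effect; nearly all actives have a fitted effect of over 50% in size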
An asterisk follows results filed as active. Unless noted, calls follow the shape of the dose curve; as a rule, active = well fitted curve in the direction sought with a large enough effect; inconclusive = small, poorly fitted or top-dose-only effect, or another doubt; inactive = no such curve, though single readings can be large; an effect the other way counts as inactive or inconclusive.

`C=CCS/C(N)=N\N=C\c1cc(Br)cc([N+](=O)[O-])c1O` gave ERG Ets-DNA blk -5%, RORg inh 0.32µM*, a7 integrin act 2%, Giardia kill 5 and Gal4-VP16 FLuc 3.2µM*.
`CC(C)[C@H](NC(=O)c1ccccc1)C(=O)OCC(=O)/C=C1/N(C)c2ccccc2C1(C)C` gave ERG Ets-DNA blk 32%, RORg inh -1%, a7 integrin act -68%, Giardia kill -15 and Gal4-VP16 FLuc inconclusive.
Screening CN(C)c1nc(=NCc2cccs2)ss1 returned a7 integrin act -55% and Giardia kill -81*.
`O=S(=O)(Nc1cccc(-n2cnnn2)c1)c1ccccc1F` gave ERG Ets-DNA blk -3%, RORg inh -3%, a7 integrin act 11%, Giardia kill 13 and Gal4-VP16 FLuc 4%.
CC(C)C[C@H](NC(=O)c1nc[nH]c1C(=O)NCCCCCNC(=O)OC(C)(C)C)C(=O)OC(C)(C)C was read as ERG Ets-DNA blk -5%, RORg inh 3.2µM*, a7 integrin act -22%, Giardia kill -27 and Gal4-VP16 FLuc 7.1µM*.
CCc1cccc(NC(=S)Nc2ccc(CN3CCOCC3)cc2)c1 was read as ERG Ets-DNA blk -8%, RORg inh 11µM*, a7 integrin act 1%, Giardia kill -10 and Gal4-VP16 FLuc 20µM*.
CCOc1ccc(N2C(=O)C3C4C=CC([C@H]5CC45)[C@@H]3C2=O)cc1 (some centres undefined) was read as ERG Ets-DNA blk 26%, RORg inh 12%, a7 integrin act 1%, Giardia kill 8 and Gal4-VP16 FLuc 19%.
Screening S=C1NC2(CCCCC2)Cc2ccccc21 returned ERG Ets-DNA blk 3%, RORg inh 1.1µM*, a7 integrin act inconclusive, Giardia kill 8 and Gal4-VP16 FLuc inconclusive.
`CNC(=S)NNc1ccccc1[N+](=O)[O-]` gave ERG Ets-DNA blk -6%, RORg inh 16µM*, a7 integrin act -29%, Giardia kill -27 and Gal4-VP16 FLuc 6%.
Screening CC1C2(C)OCC(C#N)(C(=N)O2)C1(C#N)C#N (centres undefined) returned RORg inh 10% and Gal4-VP16 FLuc 9%.
`Fc1ccc(N2CCN(C3=Nc4cccc5cccc3c45)CC2)cc1` gave ERG Ets-DNA blk -9%, RORg inh 13µM*, a7 integrin act -21%, Giardia kill -16 and Gal4-VP16 FLuc -5%.
Screening CCN1C(=O)/C(=C2/C=Cc3cc(C)ccc3N2CC)N(C)C1=S returned ERG Ets-DNA blk 1%, RORg inh 13µM*, a7 integrin act -53%, Giardia kill -4 and Gal4-VP16 FLuc inconclusive.
`CCOC(=O)c1c(C)[nH]c(C)c1C(=O)COC(=O)/C=C/c1cccc(Cl)c1` gave ERG Ets-DNA blk -1%, RORg inh 19%, a7 integrin act -22%, Giardia kill -13 and Gal4-VP16 FLuc -5%.
For CN(C)S(=O)(=O)c1ccc(-c2cn3ccccc3n2)cc1 the results were ERG Ets-DNA blk 2%, RORg inh 34%, a7 integrin act 16%, Giardia kill inconclusive and Gal4-VP16 FLuc 18µM*.
For COc1ccc(/C=C/C(=O)c2cc(F)ccc2OC(=O)c2ccc(OC)c(OC)c2)cc1OC the results were ERG Ets-DNA blk -9%, RORg inh 8.9µM*, a7 integrin act -27%, Giardia kill -8 and Gal4-VP16 FLuc inconclusive.
`Cc1ccc(-c2nc(P(=O)(c3ccccc3)c3ccccc3)c(N3CCOCC3)o2)cc1` gave ERG Ets-DNA blk -1%, RORg inh 3.5µM*, a7 integrin act -4%, Giardia kill 8 and Gal4-VP16 FLuc 16µM*.
